The whole screen tested about 2,100 compounds, of which about 1,100 (52%) were called active. About 27% were inconclusive and are not listed. So high a share suggests a set chosen from earlier hits. The list shows a part of the results. Values without a mark were called inactive. Calls follow the shape of the dose curve; as a rule, active = well fitted inhibition curve with a large enough effect; inconclusive = small, poorly fitted or top-dose-only effect; inactive = no such curve, though single readings can be large or run the other way.
These compounds were tested against DNA dC->dU-editing enzyme APOBEC-3G (Homo sapiens) (UniProt Q9HC16) (assay: qHTS for inhibitors of Vif-A3G interactions: Cherry picks counterscreen). Settings: HeLa A3G-eYFP + Vif (tagged APOBEC3G with the HIV-1 protein that degrades it), eYFP fluorescence, 24 h.
Sequence of DNA dC->dU-editing enzyme APOBEC-3G (Homo sapiens) (Q9HC16 whole entry, looked up): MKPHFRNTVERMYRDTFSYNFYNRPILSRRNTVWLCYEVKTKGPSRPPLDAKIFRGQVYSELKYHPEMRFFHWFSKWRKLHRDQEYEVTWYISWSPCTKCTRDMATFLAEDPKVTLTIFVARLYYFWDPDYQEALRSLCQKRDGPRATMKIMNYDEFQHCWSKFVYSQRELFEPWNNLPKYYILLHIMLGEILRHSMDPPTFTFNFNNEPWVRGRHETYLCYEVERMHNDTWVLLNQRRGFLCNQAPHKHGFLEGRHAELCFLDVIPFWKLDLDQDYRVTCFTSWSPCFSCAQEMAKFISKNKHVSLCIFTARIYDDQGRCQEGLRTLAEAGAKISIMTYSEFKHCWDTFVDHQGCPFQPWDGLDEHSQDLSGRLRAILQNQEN
Outline: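 HeLa cells stably expressing A3G-eYFP and Vif were treated for 24 h at 37 deg C with compounds at several concentrations; yellow fluorescence (Ex 488 nm, Em 500-530 nm) read by Acumen Explorer, MG132 as positive control.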
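Also: hits raise yellow fluorescence by blocking Vif-driven A3G-eYFP degradation; nearly all actives have a fitted effect of over 70% in size.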
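For max response in this document: max response given as percent of control signal.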
Potency is read from the fitted curve at half-maximal effect.

SMILES | Potency | max response [%]
COc1ccc2cc(-c3nc(Cl)c4c5c(sc4n3)CC(C)CC5)c(=O)oc2c1 (centres undefined) | 20.6 µM (active) | –
COCCN(CCOC)Cc1c(O)ccc2c1O/C(=C\c1ccc(C)o1)C2=O | – | -11.8
Cc1ccc(CNC(=O)c2cccc3c2C(=O)c2ccc(N4CCC(C)CC4)cc2S3(=O)=O)cc1 | – | -0.215
CN(C)c1ccc(/C=C2\Oc3ccc(C#Cc4cccc(N)c4)cc3C2=O)cc1 | 17.7 µM (active) | –
C=C(C)CNC(=S)NNC(=O)c1ccco1 | – | 8.06
CCCNC(=O)c1ccccc1NC(=O)c1ccc2c(c1)NC(=O)C(C)S2 (centres undefined) | 7.04 µM (active) | –
Cc1onc(-c2c(F)cccc2Cl)c1C(=O)O/N=C(\N)c1ccc([N+](=O)[O-])o1 | – | 19.3
NC(=O)c1ccccc1NC(=S)NC(=O)CCc1ccccc1 | 5.59 µM (active) | –
COc1ccc(OCCCC(=O)N2CCN(S(=O)(=O)c3cccc(F)c3)CC2)cc1 | – | 2.87
COc1ccc(C(=O)c2ccc(OC)c(OC)c2OC)cc1 | 2.23 µM (active) | –
O=C(Nc1nc2c(F)cccc2s1)c1ccc([N+](=O)[O-])o1 | – | -8.08
CCOC(=O)c1c(-c2ccc(OC)cc2)csc1/N=C/C1C(=O)CCCC1=O | – | -18.7
c1cc(SC2CCCCC2)cc(-c2nc3cnccn3c2NC2CCCCC2)c1 | – | 17.4
Cc1ccc(-c2cc(-c3ccco3)c3c(N)c(C(=O)NN)oc3n2)cc1 | 23.1 µM (active) | –
CCOc1cc(C)nc(NCc2ccccc2)n1 | – | -21.7
CCOc1cc(C#N)c(NC(=O)c2cccnc2)cc1OCC | 7.04 µM (active) | –
CCC1CCCCN1CCCNC(=O)c1ccc2c(c1)N(Cc1ccccc1F)C(=O)c1ccccc1S2(=O)=O (centres undefined) | 4.61 µM (active) | –
COc1cc(C2c3cc4c(cc3OC(C)(N3CCCC3)C2C)OCO4)cc(OC)c1OC (centres undefined) | 0.994 µM (active) | –
COc1ccc(NC(=O)C2(C)Cc3c(-c4cccc(NC(C)=O)c4)ccnc3O2)cn1 (centres undefined) | 1.98 µM (active) | –
c1ccc2c(c1)nc(N1CCOCC1)c1nnnn12 | – | -18.6
CC(=O)Nc1ccc(C2=CC(=O)C[C@H](c3ccc(Cl)cc3)C2)cc1 | 18.4 µM (active) | –
CC(C)CN(CC(C)C)c1ccc(/C=C/c2ccnc3ccccc23)cc1 | 16.4 µM (active) | –
COc1cc(/C=C2/SC(=S)N(CC3CCCO3)C2=O)ccc1O (centres undefined) | 16.4 µM (active) | –
Brc1ccc2c(c1)C(c1cccnc1)=NNC(c1cccs1)=N2 | 8.86 µM (active) | –

Reference: PubChem BioAssay AID651813 (National Center for Advancing Translational Sciences (NCATS), 2012)
